Potency and affinity values are given separately. Inconclusive results are not listed. A call without a number means that no potency is given here. Active and inactive are the calls of the source.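 How the source made its calls: active means compounds lowering the FRET ratio whose fitted half-maximal concentration is at most twice their top tested dose; inconclusive means flat partial drop between 30 and 70 percent, or bad fit; inactive means the rest.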
Molecular target: Voltage-dependent L-type calcium channel subunit alpha-1D (Homo sapiens) (UniProt Q01668)
Experiment: disruptors of CaV1.3 IQ/ICDI domain association – cell-based, HEK293, YFP-IQ/CFP-ICDI FRET, cherry-picks, dose response (AID 1053205)
Conditions: HEK293 YFP-IQ/CFP-ICDI FRET ratio, 10 min; series mostly up to 35 µM

Voltage-dependent L-type calcium channel subunit alpha-1D (Homo sapiens), sequence (Q01668 whole entry, looked up, the tested form may be a part): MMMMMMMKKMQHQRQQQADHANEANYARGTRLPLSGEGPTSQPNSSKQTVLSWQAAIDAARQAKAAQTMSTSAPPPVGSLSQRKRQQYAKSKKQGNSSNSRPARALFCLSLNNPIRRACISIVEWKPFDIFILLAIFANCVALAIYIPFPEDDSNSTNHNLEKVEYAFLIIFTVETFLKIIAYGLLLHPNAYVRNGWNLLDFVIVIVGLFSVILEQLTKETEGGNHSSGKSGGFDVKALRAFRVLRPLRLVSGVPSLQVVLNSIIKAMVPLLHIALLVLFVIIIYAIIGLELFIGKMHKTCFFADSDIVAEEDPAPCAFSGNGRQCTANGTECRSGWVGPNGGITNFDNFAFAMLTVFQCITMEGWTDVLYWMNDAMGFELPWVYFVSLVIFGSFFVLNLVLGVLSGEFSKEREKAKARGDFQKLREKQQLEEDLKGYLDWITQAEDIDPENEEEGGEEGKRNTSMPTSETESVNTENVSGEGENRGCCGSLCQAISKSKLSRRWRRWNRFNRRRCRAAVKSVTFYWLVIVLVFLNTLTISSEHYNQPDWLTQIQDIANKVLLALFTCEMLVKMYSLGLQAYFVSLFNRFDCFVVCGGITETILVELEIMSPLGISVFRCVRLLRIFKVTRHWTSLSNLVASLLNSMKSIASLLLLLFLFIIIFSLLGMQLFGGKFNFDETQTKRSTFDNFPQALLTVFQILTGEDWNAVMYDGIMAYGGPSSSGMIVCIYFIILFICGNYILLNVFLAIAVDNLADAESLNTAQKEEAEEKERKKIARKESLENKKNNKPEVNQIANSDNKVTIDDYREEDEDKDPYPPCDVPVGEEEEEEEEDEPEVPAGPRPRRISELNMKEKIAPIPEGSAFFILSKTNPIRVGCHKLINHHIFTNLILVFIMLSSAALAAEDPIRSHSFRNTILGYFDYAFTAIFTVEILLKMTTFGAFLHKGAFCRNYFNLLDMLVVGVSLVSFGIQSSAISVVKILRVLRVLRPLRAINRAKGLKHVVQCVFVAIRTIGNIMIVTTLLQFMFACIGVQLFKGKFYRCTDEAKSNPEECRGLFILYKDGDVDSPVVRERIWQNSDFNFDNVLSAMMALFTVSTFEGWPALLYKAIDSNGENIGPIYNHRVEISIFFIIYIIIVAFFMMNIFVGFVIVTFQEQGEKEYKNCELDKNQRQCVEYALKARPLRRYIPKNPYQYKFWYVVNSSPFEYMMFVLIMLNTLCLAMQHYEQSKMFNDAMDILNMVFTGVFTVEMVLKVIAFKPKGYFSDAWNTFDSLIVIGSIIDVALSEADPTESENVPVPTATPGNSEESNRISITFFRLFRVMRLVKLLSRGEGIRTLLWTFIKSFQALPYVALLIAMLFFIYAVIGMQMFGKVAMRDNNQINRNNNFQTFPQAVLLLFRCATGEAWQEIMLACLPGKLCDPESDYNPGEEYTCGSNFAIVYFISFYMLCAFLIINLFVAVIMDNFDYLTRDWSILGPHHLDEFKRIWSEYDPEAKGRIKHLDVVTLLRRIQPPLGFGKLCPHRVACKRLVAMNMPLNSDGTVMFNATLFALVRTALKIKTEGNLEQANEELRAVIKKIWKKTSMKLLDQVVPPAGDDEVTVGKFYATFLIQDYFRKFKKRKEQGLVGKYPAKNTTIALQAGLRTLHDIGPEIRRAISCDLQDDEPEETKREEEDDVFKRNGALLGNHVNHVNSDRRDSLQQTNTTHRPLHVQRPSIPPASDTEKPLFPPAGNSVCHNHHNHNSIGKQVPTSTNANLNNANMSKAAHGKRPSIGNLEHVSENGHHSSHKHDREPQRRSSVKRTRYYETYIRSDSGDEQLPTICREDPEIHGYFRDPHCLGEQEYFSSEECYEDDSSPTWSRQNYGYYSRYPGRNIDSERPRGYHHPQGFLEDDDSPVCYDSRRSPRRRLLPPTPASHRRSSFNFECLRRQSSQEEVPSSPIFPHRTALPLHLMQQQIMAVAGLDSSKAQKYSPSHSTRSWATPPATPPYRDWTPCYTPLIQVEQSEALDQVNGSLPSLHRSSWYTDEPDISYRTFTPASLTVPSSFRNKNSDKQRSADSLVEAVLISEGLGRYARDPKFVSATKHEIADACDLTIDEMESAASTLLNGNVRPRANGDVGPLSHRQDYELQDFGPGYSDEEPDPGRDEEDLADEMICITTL

Row | Compound | outcome
1 | CC(C)OP(=O)(O)NC(=O)c1ccccc1 | inactive
2 | N#CC1=C(N)Oc2cc(O)ccc2C1c1ccc2c(c1)OCO2 (configuration not stated) | inactive

Source: PubChem BioAssay AID1053205 (Broad Institute, 2014)
